Measured values reported in PubChem BioAssay AID1159580 (chemical genetic matrix, 2015).
About 2,000 (36%) of roughly 5,500 compounds were called active. Roughly 18% stayed inconclusive and do not appear here. No stated cut-off is given here; in the data, active means normalized growth mostly below about 0.91 (no sharp cut-off); inconclusive means no clear call, values can overlap the other calls; inactive means mostly above about 0.92. This is one part of the list.

Test: chemical genetic growth profiling, strain panel (AID 1159580);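 further: tested at 20 µM; growth read once vehicle control cultures reached saturation at 30 °C; 1 = growth at the plate median or of vehicle wells; lower values mean less growth of the strain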
Conditions: S. cerevisiae deletion strains, growth OD

Measured: normalized growth

CC(=O)Oc1c2c(c(CC=C(C)C)c3c1C(=O)C1=C[C@@H]4CC5C(C)(C)OC(C/C=C(\C)C(=O)O)(C4=O)[C@@]15O3)OC(C)(CCC=C(C)C)C=C2 (stereo partly specified)
active: locus YDR137W, strain rgp1, active compounds read low 0.551 | locus YDR392W, strain spt3, active compounds read low 0.695 | locus YJL129C, strain trk1, active compounds read low 0.76 | locus YLR262C, strain YPT6 (second series), active compounds read low 0.543 | locus YLR320W, strain mms22, active compounds read low 0.806 | locus YMR205C, strain PFK2, active compounds read low 0.812 | locus YNL071W, strain lat1, active compounds read low 0.797 | locus YOR270C, strain vph1, active compounds read low 0.653
inactive: locus YAL021C, strain ccr4, active compounds read low 0.99 | locus YAL026C, strain drs2, active compounds read low 0.986 | locus YAL030W, strain snc1, active compounds read low 0.977 | locus YBL061C, strain skt5, active compounds read low 0.984 | locus YBR009C, strain hhf1, active compounds read low 0.948 | locus YBR023C, strain chs3, active compounds read low 0.962 | locus YBR171W, strain sec66, active compounds read low 0.989 | locus YBR231C, strain swc5, active compounds read low 0.953 | locus YBR279W, strain paf1, active compounds read low 0.975 | locus YCL011C, strain gbp2, active compounds read low 0.98 | locus YCL016C, strain dcc1, active compounds read low 0.97 | locus YCL069W, strain vba3, active compounds read low 0.991 | locus YCR088W, strain abp1, active compounds read low 0.972 | locus YDL005C, strain med2, active compounds read low 0.977 | locus YDL040C, strain nat1, active compounds read low 0.978 | locus YDR001C, strain nth1, active compounds read low 0.988 | locus YDR069C, strain doa4, active compounds read low 0.933 | locus YDR159W, strain sac3, active compounds read low 0.975 | locus YDR195W, strain ref2 1.11 | locus YDR297W, strain sur2, active compounds read low 0.969 | locus YDR334W, strain swr1, active compounds read low 0.976 | locus YDR335W, strain msn5, active compounds read low 0.994 | locus YEL003W, strain gim4, active compounds read low 0.978 | locus YEL037C, strain rad23, active compounds read low 0.99 | locus YEL061C, strain CIN8 (second series), active compounds read low 1 | locus YER015W, strain faa2, active compounds read low 0.989 | locus YER016W, strain bim1, active compounds read low 0.971 | locus YER111C, strain swi4, active compounds read low 0.99 | locus YER155C, strain BEM2 (second series), active compounds read low 0.96 | locus YFR010W, strain ubp6, active compounds read low 0.938 | locus YGL167C, strain pmr1, active compounds read low 0.982 | locus YGL173C, strain kem1, active compounds read low 0.97 | locus YGL227W, strain vid30, active compounds read low 1 | locus YGL240W, strain doc1, active compounds read low 0.983 | locus YGL253W, strain hxk2, active compounds read low 0.989 | locus YHR013C, strain ard1, active compounds read low 0.894 | locus YHR027C, strain rpn1, active compounds read low 0.984 | locus YHR142W, strain chs7, active compounds read low 0.939 | locus YJL092W, strain hpr5, active compounds read low 0.975 | locus YJL095W, strain BCK1 (second series), active compounds read low 0.944 | locus YJL115W, strain asf1, active compounds read low 1.01 | locus YJL154C, strain vps35, active compounds read low 0.996 | locus YJL164C, strain tpk1, active compounds read low 0.951 | locus YJL166W, strain qcr8, active compounds read low 0.984 | locus YJL187C, strain SWE1, active compounds read low 0.974 | locus YKL160W, strain elf1, active compounds read low 0.962 | locus YKR026C, strain gcn3, active compounds read low 0.983 | locus YKR091W, strain srl3, active compounds read low 0.978 | locus YLL001W, strain dnm1, active compounds read low 0.979 | locus YLL026W, active compounds read low 1 | locus YLL041C, strain sdh2, active compounds read low 0.994 | locus YLR027C, strain aat2, active compounds read low 0.977 | locus YLR221C, strain rsa3, active compounds read low 0.969 | locus YLR258W, strain gsy2, active compounds read low 0.979 | locus YLR342W, strain FKS1, active compounds read low 0.963 | locus YLR357W, strain rsc2, active compounds read low 1.05 | locus YLR370C, strain arc18, active compounds read low 0.946 | locus YLR384C, strain iki3, active compounds read low 0.981 | locus YML120C, strain ndi1, active compounds read low 0.996 | locus YMR058W, strain fet3, active compounds read low 0.982 | locus YMR125W, strain sto1, active compounds read low 0.993 | locus YMR129W, active compounds read low 0.975 | locus YMR231W, strain pep5, active compounds read low 0.987 | locus YNL209W, strain ssb2, active compounds read low 0.977 | locus YNL248C, strain rpa49, active compounds read low 0.983 | locus YNL322C, strain KRE1 (second series), active compounds read low 1.01 | locus YNR049C, strain mso1, active compounds read low 0.984 | locus YOR001W, strain rrp6, active compounds read low 0.988 | locus YOR070C, strain gyp1, active compounds read low 0.971 | locus YOR080W, strain dia2, active compounds read low 0.994 | locus YOR083W, strain WHI5, active compounds read low 0.953 | locus YOR106W, strain vam3, active compounds read low 0.931 | locus YOR265W, strain rbl2, active compounds read low 0.962 | locus YOR290C, strain snf2, active compounds read low 0.96 | locus YPL051W, strain arl3, active compounds read low 0.931 | locus YPL078C, strain atp4, active compounds read low 0.967 | locus YPL106C, strain sse1, active compounds read low 1.02 | locus YPL240C, strain hsp82, active compounds read low 0.978
